The target of one experiment is Adra2b (gene 24174) (UniProt P19328). As to the kind of experiment: NVS_GPCR_rmAdra2B: NovaScreen (NVS) G Protein-Coupled Receptor Assay for hybird cells Adrenergic, Alpha 2B Receptor (Adra2B) (AID 2283306). The procedure, abridged:
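Compounds screened first at 25 uM in duplicate, with actives followed up in concentration-response; specific radioligand displacement from hybrid neuroglioma/blastoma cell membrane preparations measured by filter scintillation counting after 1 h, normalized to DMSO.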

The target in experiment [1] is rat Neurokinin-1 Receptor (NK1), Tacr1 (gene 24807) (UniProt P14600). Nature of the experiment: NVS_GPCR_rNK1: NovaScreen (NVS) G Protein-Coupled Receptor Assay for rat Neurokinin-1 Receptor (NK1) (AID 2283309). The essentials:
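Competitive radioligand binding to NK1 in rat submaxillary membranes, 1 h incubation, filtration and scintillation read-out. Compounds first screened at 25 uM in duplicate, then concentration-response for actives; signal loss relative to DMSO.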

Experiment [2] has as its target rat Opioid Receptor, Non-selective Sodium (Na+) Binding, Oprm1 (gene 25601) (UniProt P33535). As to the kind of experiment: NVS_GPCR_rOpiate_NonSelectiveNa: NovaScreen (NVS) G Protein-Coupled Receptor Assay for rat Opioid Receptor, Non-selective Sodium (Na+) Binding (AID 2283311). The procedure, abridged: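 Filtration radioligand binding on rat forebrain membrane preparations, read 1.5 h after dosing. Single-concentration 25 µM primary screen in duplicate, followed by singleton concentration series to 50 µM max for actives; DMSO baseline.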

Experiment [3] concerns the target rat Neonicotinoid receptor (NNR), Chrna7 (gene 25302) (UniProt Q05941). Nature of the experiment: NVS_LGIC_rNNR_BungSens: NovaScreen (NVS) Ligand-Gated Ion Channel Assay for rat Neonicotinoid receptor (NNR) (AID 2283315). The procedure, abridged: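 Rat cortical membrane preparation incubated 2.5 h with tritiated or iodinated radioligand and test chemical. Bound radioactivity was filtered and counted by scintillation, and displacement was analysed against DMSO.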

The target of experiment [4] is Sodium channel protein type 1 subunit alpha (Rattus norvegicus) (UniProt P04774). Nature of the experiment: NVS_IC_rNaCh_site2: NovaScreen (NVS) Ion Channel Assay for rat Sodium Channel, Site 2 (NaCh) (AID 2283322).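 Also: hit means loss of radioligand binding signal relative to DMSO so AC50 marks displacement.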 The procedure, abridged:
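Initial duplicate single-point testing at 25 uM, followed by concentration-response runs for actives. Binding of radioligand to rat forebrain membranes quantified after 1 h via filter-based radiodetection.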

Experiment [5] addresses human Serotonin, 5-Hydroxytryptamine Receptor 3 (5HT3), HTR3A (gene 3359) (UniProt P46098). As to the kind of experiment: NVS_LGIC_h5HT3: NovaScreen (NVS) Ligand-Gated Ion Channel Assay for human Serotonin, 5-Hydroxytryptamine Receptor 3 (5HT3) (AID 2283325). The procedure, abridged:
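Initially tested at 25 uM in duplicate, then up to 50 uM in concentration-response for actives, compounds competed with a radioligand for HEK293-derived human 5-HT3 receptor. Bound counts were measured by filtration and scintillation at 1 h; loss of signal versus DMSO.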

The target in experiment [6] is rat Glutamate, NMDA Agonist Site (GluNMDA), Grin1 (gene 24408) (UniProt P35439). As to the kind of experiment: NVS_LGIC_rGluNMDA_Agonist: NovaScreen (NVS) Ligand-Gated Ion Channel Assay for rat Glutamate, NMDA Agonist Site (GluNMDA) (AID 2283327). The essentials: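 Radioligand displacement at the agonist site on rat forebrain membrane preparations, read by filter scintillation after 1 h. Chemicals were first run at 25 uM in duplicate; those passing threshold were titrated to a 50 uM maximum.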

In experiment [7] the target is rat Gamma-Aminobutyric Acid Type B Receptor (GABBR), Gabbr1 (gene 81657) (UniProt Q9Z0U4). Nature of the experiment: NVS_GPCR_rGABBR: NovaScreen (NVS) G Protein-Coupled Receptor Assay for rat Gamma-Aminobutyric Acid Type B Receptor (GABBR) (AID 2283301). The procedure, abridged:
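Rat cortical membrane preparation, competitive radioligand binding for 1 h with filtration and scintillation readout. Actives from duplicate single-point 25 uM screening proceeded to concentration series with 50 uM top concentration.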

Experiment [8] addresses rat Somatostatin Receptor (SST), Sstr1 (gene 25033) (UniProt P28646). As to the kind of experiment: NVS_GPCR_rSST: NovaScreen (NVS) G Protein-Coupled Receptor Assay for rat Somatostatin Receptor (SST) (AID 2283314). The essentials: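 Single-concentration duplicate screen (25 uM), then concentration-response up to 50 uM for chemicals passing a threshold such as 30% inhibition. Membranes came from rat forebrain. Binding was measured 1 h post-dose by filter radiodetection and scintillation, relative to DMSO.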

For experiment [9], the target named is rat Opioid Receptor, Non-selective Binding, Oprm1 (gene 25601) (UniProt P33535). Nature of the experiment: NVS_GPCR_rOpiate_NonSelective: NovaScreen (NVS) G Protein-Coupled Receptor Assay for rat Opioid Receptor, Non-selective Binding (AID 2283318). The essentials: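 Filter-based radioligand displacement using rat forebrain membrane preparations, measured 1.5 h post-dosing. Single-concentration duplicate screen at 25 uM, follow-up in concentration series; activity taken as signal loss relative to DMSO.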

Experiment [10] deals with rat Glutamate, AMPA Site (AMPA), Gria1 (gene 50592) (UniProt P19490). Nature of the experiment: NVS_LGIC_rAMPA: NovaScreen (NVS) Ligand-Gated Ion Channel Assay for rat Glutamate, AMPA Site (AMPA) (AID 2283324). The essentials:
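Screening at 25 uM in duplicate preceded concentration series reaching 50 uM for qualifying compounds. Radioligand displacement on rat forebrain membranes, 1 h, filter-based scintillation readout; reduced binding relative to DMSO.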

Experiment [11] addresses rat Neurokinin-3 Receptor (NK3), Tacr3 (gene 24808) (UniProt P16177). Nature of the experiment: NVS_GPCR_rNK3: NovaScreen (NVS) G Protein-Coupled Receptor Assay for rat Neurokinin-3 Receptor (NK3) (AID 2283310). The essentials:
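Filter-based radioligand displacement on rat cortex membrane preparations, read by scintillation 2 h post-dose. Chemicals first tested in duplicate at 25 uM; actives followed up in concentration series with a 50 uM maximum.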

A short description of experiment [12]: NVS_IC_rCaDHPRCh_L: NovaScreen (NVS) Ion Channel Assay for rat Calcium Channel, Type L, Dihydropyridine Site (CaDHPRCh_L) (AID 2283320). The essentials:
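Rat cortex membrane preparation; dihydropyridine-site radioligand displacement read 1 h post-dose by filtration and scintillation. Primary single-point screen 25 uM in duplicate, then concentration series to 50 uM maximum; DMSO as negative control.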

In experiment [13] the target is rat Histamine Receptor (H3), Hrh3 (gene 85268) (UniProt Q9QYN8). Nature of the experiment: NVS_GPCR_rH3: NovaScreen (NVS) G Protein-Coupled Receptor Assay for rat Histamine Receptor (H3) (AID 2283303). The procedure, abridged: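 Filter-binding radioligand competition on rat forebrain membranes, 1 h incubation; compounds screened at 25 µM in duplicate and followed in concentration series to 50 µM, loss of bound signal vs DMSO.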

In experiment [14] the target is rat Gamma-Aminobutyric Acid Type A Receptor, Non-Selective (GABAR-NonSelective), Gabra1 (gene 29705) (UniProt P62813). As to the kind of experiment: NVS_LGIC_rGABAR_NonSelective: NovaScreen (NVS) Ligand-Gated Ion Channel Assay for rat Gamma-Aminobutyric Acid Type A Receptor, Non-Selective (GABAR-NonSelective) (AID 2283326). The procedure, abridged: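 Compounds were first screened in duplicate at 25 uM, with actives run as singleton concentration series (max 50 uM). Binding of a radioligand to rat whole-brain GABA-A preparation was measured by filtration and scintillation counting after 1 h, DMSO baseline.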

Another experiment deals with NCBI gene 24521. Nature of the experiment: NVS_IC_rKATPCh: NovaScreen (NVS) Ion Channel Assay for rat Potassium Channel, ATP-Sensitive (KATPCh) (AID 2283319). The essentials: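 Primary duplicate screen at 25 uM, then singleton concentration series to 50 uM maximum, in a rat cortex membrane radioligand displacement assay. Binding measured by filtration and scintillation 2 h post-dose; DMSO baseline.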

Experiment [15] has as its target bovine Gamma-Aminobutyric Acid Type A Receptor BDZ, alpha 5 site (GABARa5), GABRA5 (gene 523515) (UniProt Q08E50). As to the kind of experiment: NVS_LGIC_bGABARa5: NovaScreen (NVS) Ligand-Gated Ion Channel Assay for bovine Gamma-Aminobutyric Acid Type A Receptor BDZ, alpha 5 site (GABARa5) (AID 2283323). The procedure, abridged: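 Tested first in duplicate at a single 25 uM, with hits re-run in concentration series to a 50 uM maximum. Bovine hippocampal membranes; specific radioligand displacement measured by filter scintillation counting 1 hr post-dose.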

The target in experiment [16] is human Constitutive Androstane Receptor (CAR), NR1I3 (gene 9970) (UniProt Q14994). As to the kind of experiment: NVS_NR_hCAR_Agonist: NovaScreen (NVS) Nuclear Receptor Binding Assay for human Constitutive Androstane Receptor Agonism (CAR) (AID 2283328). The procedure, abridged: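 Actives from a 25 uM duplicate screen were retested in singleton concentration series to 50 uM max. Biochemical TR-FRET assay on extracted CAR protein measured 1 h post-dose, with signal increase over DMSO control.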

Structures are written as SMILES. Inconclusive results are not listed. The source made the active and inactive calls. The calls were made as follows: active = hit-call score of the fitted dose curve at least 0.9, where 1 is the maximum; inconclusive = response in the unintended direction; inactive = score below 0.9.

Chain of rat Opioid Receptor, Non-selective Binding, Oprm1 (gene 25601) (P33535 whole entry, looked up): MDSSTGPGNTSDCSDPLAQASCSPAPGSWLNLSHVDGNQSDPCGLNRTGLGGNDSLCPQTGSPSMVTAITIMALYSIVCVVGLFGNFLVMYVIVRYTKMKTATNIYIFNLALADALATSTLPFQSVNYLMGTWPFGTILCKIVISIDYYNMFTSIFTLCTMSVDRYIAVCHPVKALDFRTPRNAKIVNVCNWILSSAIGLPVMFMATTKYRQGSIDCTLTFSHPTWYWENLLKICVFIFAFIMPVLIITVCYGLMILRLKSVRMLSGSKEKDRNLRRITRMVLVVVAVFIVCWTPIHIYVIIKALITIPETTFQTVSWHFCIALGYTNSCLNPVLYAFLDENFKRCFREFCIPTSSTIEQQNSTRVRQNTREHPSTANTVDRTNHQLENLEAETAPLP
Chain of rat Opioid Receptor, Non-selective Sodium (Na+) Binding, Oprm1 (gene 25601) (P33535 whole entry, looked up): as above
Chain of human Serotonin, 5-Hydroxytryptamine Receptor 3 (5HT3), HTR3A (gene 3359) (P46098 whole entry, looked up): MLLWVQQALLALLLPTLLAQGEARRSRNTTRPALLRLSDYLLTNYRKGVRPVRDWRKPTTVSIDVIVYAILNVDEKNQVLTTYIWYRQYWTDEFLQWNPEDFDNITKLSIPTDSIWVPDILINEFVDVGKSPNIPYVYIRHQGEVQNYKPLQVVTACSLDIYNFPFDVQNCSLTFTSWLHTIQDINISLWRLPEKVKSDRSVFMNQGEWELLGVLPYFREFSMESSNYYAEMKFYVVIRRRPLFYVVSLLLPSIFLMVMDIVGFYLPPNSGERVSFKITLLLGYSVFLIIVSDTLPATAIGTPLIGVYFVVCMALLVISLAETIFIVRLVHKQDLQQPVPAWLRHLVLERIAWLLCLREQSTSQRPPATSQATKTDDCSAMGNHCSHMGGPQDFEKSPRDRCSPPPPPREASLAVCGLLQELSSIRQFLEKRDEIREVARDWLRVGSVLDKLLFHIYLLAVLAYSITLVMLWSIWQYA
Chain of Adra2b (gene 24174) (P19328 whole entry, looked up): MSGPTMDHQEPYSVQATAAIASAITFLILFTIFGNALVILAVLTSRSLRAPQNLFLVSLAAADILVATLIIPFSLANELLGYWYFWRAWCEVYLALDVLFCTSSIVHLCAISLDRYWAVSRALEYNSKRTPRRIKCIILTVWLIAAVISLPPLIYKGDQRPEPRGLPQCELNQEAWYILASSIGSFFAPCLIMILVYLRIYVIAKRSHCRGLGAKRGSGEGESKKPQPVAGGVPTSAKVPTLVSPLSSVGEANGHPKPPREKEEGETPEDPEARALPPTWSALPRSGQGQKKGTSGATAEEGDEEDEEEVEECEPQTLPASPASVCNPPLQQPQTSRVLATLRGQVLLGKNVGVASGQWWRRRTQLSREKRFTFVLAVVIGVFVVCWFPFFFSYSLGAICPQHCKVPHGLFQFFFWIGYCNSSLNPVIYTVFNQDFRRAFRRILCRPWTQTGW
Chain of rat Neurokinin-1 Receptor (NK1), Tacr1 (gene 24807) (P14600 whole entry, looked up): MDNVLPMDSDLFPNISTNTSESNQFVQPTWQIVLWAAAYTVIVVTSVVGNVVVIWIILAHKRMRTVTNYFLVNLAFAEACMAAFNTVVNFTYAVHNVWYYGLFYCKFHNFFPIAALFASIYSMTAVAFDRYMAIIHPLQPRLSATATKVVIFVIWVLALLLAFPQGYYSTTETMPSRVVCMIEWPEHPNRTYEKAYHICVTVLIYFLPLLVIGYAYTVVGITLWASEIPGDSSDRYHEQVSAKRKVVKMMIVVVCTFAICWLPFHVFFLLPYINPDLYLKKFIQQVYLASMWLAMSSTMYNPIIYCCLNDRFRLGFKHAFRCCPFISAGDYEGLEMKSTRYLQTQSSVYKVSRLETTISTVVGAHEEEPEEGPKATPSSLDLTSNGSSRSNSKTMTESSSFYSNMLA
Chain of rat Neurokinin-3 Receptor (NK3), Tacr3 (gene 24808) (P16177 whole entry, looked up): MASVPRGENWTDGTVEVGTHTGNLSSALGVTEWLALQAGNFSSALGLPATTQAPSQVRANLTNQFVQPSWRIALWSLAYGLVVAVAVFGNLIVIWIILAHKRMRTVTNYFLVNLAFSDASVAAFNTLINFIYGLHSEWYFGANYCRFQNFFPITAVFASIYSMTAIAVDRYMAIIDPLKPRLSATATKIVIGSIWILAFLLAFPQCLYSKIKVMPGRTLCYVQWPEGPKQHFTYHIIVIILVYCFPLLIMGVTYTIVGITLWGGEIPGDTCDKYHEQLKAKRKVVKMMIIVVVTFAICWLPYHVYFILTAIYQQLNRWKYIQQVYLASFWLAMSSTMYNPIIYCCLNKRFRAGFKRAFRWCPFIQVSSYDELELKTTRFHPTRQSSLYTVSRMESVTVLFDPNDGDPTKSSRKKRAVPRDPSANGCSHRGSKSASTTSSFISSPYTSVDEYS
Chain of rat Neonicotinoid receptor (NNR), Chrna7 (gene 25302) (Q05941 whole entry, looked up): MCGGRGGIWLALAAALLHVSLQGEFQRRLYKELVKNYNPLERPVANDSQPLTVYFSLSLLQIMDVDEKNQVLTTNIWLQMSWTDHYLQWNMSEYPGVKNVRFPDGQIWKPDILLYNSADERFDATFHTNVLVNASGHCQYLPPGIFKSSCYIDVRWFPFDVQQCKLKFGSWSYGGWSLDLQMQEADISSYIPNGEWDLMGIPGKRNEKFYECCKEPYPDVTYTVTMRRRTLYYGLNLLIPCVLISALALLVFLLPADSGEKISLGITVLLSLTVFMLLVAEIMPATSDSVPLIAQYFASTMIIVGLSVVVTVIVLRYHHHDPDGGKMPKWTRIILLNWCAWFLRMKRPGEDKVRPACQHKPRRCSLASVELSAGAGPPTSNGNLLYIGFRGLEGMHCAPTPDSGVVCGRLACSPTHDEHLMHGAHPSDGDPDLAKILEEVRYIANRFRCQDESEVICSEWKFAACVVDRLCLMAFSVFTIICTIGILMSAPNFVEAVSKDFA
Chain of bovine Gamma-Aminobutyric Acid Type A Receptor BDZ, alpha 5 site (GABARa5), GABRA5 (gene 523515) (Q08E50 whole entry, looked up): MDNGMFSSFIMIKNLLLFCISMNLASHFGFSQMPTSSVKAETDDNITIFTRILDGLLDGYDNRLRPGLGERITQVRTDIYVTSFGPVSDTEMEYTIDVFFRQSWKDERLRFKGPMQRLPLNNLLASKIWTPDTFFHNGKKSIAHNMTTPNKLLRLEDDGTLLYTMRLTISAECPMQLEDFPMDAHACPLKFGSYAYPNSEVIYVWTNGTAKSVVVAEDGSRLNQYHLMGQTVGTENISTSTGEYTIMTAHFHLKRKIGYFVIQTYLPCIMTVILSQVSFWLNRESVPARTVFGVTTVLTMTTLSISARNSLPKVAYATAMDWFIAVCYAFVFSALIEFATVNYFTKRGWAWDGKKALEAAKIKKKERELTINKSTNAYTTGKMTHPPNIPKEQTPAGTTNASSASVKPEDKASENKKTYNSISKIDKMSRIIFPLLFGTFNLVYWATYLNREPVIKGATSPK
Chain of rat Somatostatin Receptor (SST), Sstr1 (gene 25033) (P28646 whole entry, looked up): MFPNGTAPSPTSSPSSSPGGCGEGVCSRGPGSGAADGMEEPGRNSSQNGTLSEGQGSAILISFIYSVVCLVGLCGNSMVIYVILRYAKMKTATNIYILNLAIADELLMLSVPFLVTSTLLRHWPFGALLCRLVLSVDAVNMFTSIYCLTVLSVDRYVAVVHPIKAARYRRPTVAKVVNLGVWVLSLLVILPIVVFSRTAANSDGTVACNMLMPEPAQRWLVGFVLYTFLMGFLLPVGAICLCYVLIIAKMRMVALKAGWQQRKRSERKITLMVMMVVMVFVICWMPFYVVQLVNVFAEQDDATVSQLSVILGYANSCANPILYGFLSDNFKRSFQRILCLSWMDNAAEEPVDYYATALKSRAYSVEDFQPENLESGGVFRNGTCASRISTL
Chain of rat Histamine Receptor (H3), Hrh3 (gene 85268) (Q9QYN8 whole entry, looked up): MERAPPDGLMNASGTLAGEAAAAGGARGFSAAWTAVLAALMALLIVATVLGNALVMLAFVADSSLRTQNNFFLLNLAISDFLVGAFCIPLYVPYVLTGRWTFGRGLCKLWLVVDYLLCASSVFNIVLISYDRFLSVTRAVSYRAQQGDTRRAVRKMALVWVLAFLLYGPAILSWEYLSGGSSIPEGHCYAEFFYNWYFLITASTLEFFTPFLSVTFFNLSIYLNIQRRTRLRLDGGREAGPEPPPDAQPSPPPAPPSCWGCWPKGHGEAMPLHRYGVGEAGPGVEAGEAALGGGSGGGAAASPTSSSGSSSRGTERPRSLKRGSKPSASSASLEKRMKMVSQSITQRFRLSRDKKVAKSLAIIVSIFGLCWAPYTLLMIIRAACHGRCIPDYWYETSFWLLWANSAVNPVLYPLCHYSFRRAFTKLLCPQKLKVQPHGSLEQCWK
Chain of rat Gamma-Aminobutyric Acid Type A Receptor, Non-Selective (GABAR-NonSelective), Gabra1 (gene 29705) (P62813 whole entry, looked up): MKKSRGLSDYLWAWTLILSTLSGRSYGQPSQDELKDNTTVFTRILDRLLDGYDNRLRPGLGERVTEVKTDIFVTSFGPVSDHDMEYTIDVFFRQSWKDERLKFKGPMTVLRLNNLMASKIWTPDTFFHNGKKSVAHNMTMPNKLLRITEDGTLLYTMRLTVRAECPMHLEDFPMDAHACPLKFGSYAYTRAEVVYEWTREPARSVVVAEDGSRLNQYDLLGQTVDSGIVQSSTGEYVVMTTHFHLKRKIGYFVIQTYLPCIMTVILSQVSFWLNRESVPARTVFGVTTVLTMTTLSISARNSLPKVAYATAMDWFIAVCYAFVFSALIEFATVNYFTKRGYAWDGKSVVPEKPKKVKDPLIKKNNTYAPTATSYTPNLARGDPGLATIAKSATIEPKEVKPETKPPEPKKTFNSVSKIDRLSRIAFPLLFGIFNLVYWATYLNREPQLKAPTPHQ

For the compound `CCN(CC)CCOc1ccc(C(=C(Cl)c2ccccc2)c2ccccc2)cc1`, the AC50 was 16 µM (active) with Adra2b (gene 24174); 21 µM (active) in [1]; 21 µM (active) in [2]; 21 µM (active) in experiment [3]; 1.99 µM (active) in experiment [4].
On to `CN(C)CCCN1c2ccccc2Sc2ccc(Cl)cc21`, for which the AC50 is 25 µM (active) in [1]; 9.16 µM (active) in [2]; 1.96 µM (active) in [4]; 25 µM (active) in experiment [5]; 25 µM (active) in [6].
Take `Cc1cc(SC2=C(O)C[C@@](CCc3ccc(N)cc3)(C(C)C)OC2=O)c(C(C)(C)C)cc1CO`: the outcome (in [7]; with Adra2b (gene 24174); in experiment [2]; in experiment [3]; in [9]; in experiment [4]) was inactive. In addition, the outcome in experiment [10] and in experiment [5] was inactive. For the same compound, the AC50 in [8] is 17.2 µM (active).
Regarding `Cc1c(C)c2c(c(C)c1O)CCC(C)(COc1ccc(CC3SC(=O)NC3=O)cc1)O2` (configuration not stated), the call in experiment [2] was inactive.
In the case of `CN(C)C(=O)NC1(c2ccccc2)CCN(CC[C@@]2(c3ccc(F)c(F)c3)CN(C(=O)c3ccccc3)CCO2)CC1`, the result in experiment [1] and in experiment [11] was inactive. In addition, the AC50 in experiment [2] is 3.23 µM (active); in [9] it was 2.1 µM (active); in experiment [12], 3.38 µM (active); in experiment [4], 6.43 µM (active).
Consider `CN(C)CCCN(C)CCCN(C)C`, for which, in [13], the AC50 is 25 µM (active).
For the compound `CCCCCCCCCC[N+](C)(C)[O-]`, the call in [11] was inactive. In addition, the AC50 in experiment [4] was 19.1 µM (active).
For `O=C1OC(c2ccc(O)cc2)(c2ccc(O)cc2)c2ccccc21`, the AC50 in experiment [2] is 0.604 µM (active); in [9], 0.872 µM (active).
On to `CSc1ccc(Oc2ccc(S(N)(=O)=O)cc2CN(C)C)cc1C`, for which the AC50 was 1.74 µM (active) in the experiment with Adra2b (gene 24174); 25 µM (active) in [1]; 3.74 µM (active) in experiment [2]; 1.36 µM (active) in experiment [9]; 8.08 µM (active) in experiment [12]; 13.5 µM (active) in experiment [4]. Also, the AC50 in [14] was 10.3 µM (active). For the same compound, the compound was classed as inactive in experiment [5].
With `CC(C)(C)c1ccccc1`, the outcome in experiment [2] was inactive.
For the compound `CC(=O)O[C@]1(C(C)=O)CC[C@H]2[C@@H]3C=C(Cl)C4=CC(=O)[C@@H]5C[C@@H]5[C@]4(C)[C@H]3CC[C@@]21C`, the AC50 in [9] was 0.353 µM (active).
Still for that read-out and setting: as for `CO[C@@H]1COCC[C@@H]1N[C@@H]1CC[C@@](C(=O)N2CCc3ncc(C(F)(F)F)cc3C2)(C(C)C)C1`, the figure is 25 µM (active).
In the case of `Cc1cc(Cc2ccc(N)c(C)c2)ccc1N`, the result in the experiment on NCBI gene 24521 was inactive.
On the same count and under the same terms, as for `CCOCCOCCO`, the entry is “inactive”.
In the case of `COc1ccc(C(=O)Nc2nc3ccccc3c(NCc3ccccc3)c2C#N)cc1`, in [15], the outcome was inactive.
The same measure, in the same setting: with `CC(C)c1cccc(C(C)C)c1NC(=O)NS(=O)(=O)c1cc(C(C)(C)O)co1` the entry was “inactive”.
`CC(C)OC(=O)C(C)(C)Oc1ccc(C(=O)c2ccc(Cl)cc2)cc1`: the call in [16] was inactive.

These data come from PubChem BioAssay (EPA / NIEHS).
